Measured values as given in PubChem BioAssay AID1159580 (chemical genetic matrix, 2015).
Where “and” joins values, the source holds several entries; their conditions need not be identical. Identical values can stand only once. About 2,000 (36%) of roughly 5,500 compounds were called active. Inconclusive results (about 18%) are left out. No stated cut-off is given here; in the data, active means normalized growth mostly below about 0.91 (no sharp cut-off); inconclusive means no clear call, values can overlap the other calls; inactive means mostly above about 0.92. The list shows a part of the results.

Assay: chemical genetic growth profiling, strain panel (AID 1159580);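 further: tested at 20 µM; growth read once vehicle control cultures reached saturation at 30 °C; 1 = growth at the plate median or of vehicle wells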
Conditions: S. cerevisiae deletion strains, growth OD

In the case of `O=c1c(O)c(-c2ccccc2)oc2ccccc12`, the normalized growth (locus YAL013W, strain DEP1, stronger effect = lower value) is reported as 0.993 (inactive), the normalized growth (locus YAL021C, strain ccr4, stronger effect = lower value) is reported as 0.424 (active) and the normalized growth (locus YAL026C, strain drs2, stronger effect = lower value) is reported as 0.17 (active). For the same compound, the normalized growth (locus YAL030W, strain snc1, stronger effect = lower value) was 0.68 (active), the normalized growth (locus YBL061C, strain skt5, stronger effect = lower value) was 0.578 (active) and the normalized growth (locus YBR009C, strain hhf1, stronger effect = lower value) was 0.61 (active). The normalized growth (locus YBR021W, strain FUR4, stronger effect = lower value) was 1.01 (inactive), the normalized growth (locus YBR023C, strain chs3, stronger effect = lower value) was 0.363 (active) and the normalized growth (locus YBR171W, strain sec66, stronger effect = lower value) was 0.815 (active). For the same compound, the normalized growth (locus YBR229C, strain ROT2, stronger effect = lower value) was 0.963 (inactive), the normalized growth (locus YBR231C, strain swc5, stronger effect = lower value) was 0.418 (active) and the normalized growth (locus YBR279W, strain paf1, stronger effect = lower value) was 0.447 (active). For the same compound, the normalized growth (locus YCL011C, strain gbp2, stronger effect = lower value) was 0.51 (active), the normalized growth (locus YCL016C, strain dcc1, stronger effect = lower value) was 0.628 (active) and the normalized growth (locus YCL029C, strain bik1, stronger effect = lower value) was 0.983 (inactive). The normalized growth (locus YCL061C, strain MRC1, stronger effect = lower value) was 0.527 (active), the normalized growth (locus YCL069W, strain vba3, stronger effect = lower value) was 0.47 (active) and the normalized growth (locus YCR088W, strain abp1, stronger effect = lower value) was 0.654 (active). For the same compound, the normalized growth (locus YDL005C, strain med2, stronger effect = lower value) was 0.855 (active), the normalized growth (locus YDL035C, strain GPR1, stronger effect = lower value) was 0.985 (inactive) and the normalized growth (locus YDL040C, strain nat1, stronger effect = lower value) was 0.794 (active). For the same compound, the normalized growth (locus YDL074C, strain BRE1, stronger effect = lower value) was 1.01 (inactive), the normalized growth (locus YDL101C, strain DUN1, stronger effect = lower value) was 0.997 (inactive) and the normalized growth (locus YDL185W, strain tfp1, stronger effect = lower value) was 0.974 (inactive). For the same compound, the normalized growth (locus YDL192W, strain arf1, stronger effect = lower value) was 1 (inactive), the normalized growth (locus YDR001C, strain nth1, stronger effect = lower value) was 0.651 (active) and the normalized growth (locus YDR069C, strain doa4, stronger effect = lower value) was 0.302 (active). For the same compound, the normalized growth (locus YDR101C, strain arx1, stronger effect = lower value) was 1.03 (inactive), the normalized growth (locus YDR137W, strain rgp1, stronger effect = lower value) was 0.363 (active) and the normalized growth (locus YDR150W, strain NUM1, stronger effect = lower value) was 0.993 (inactive). For the same compound, the normalized growth (locus YDR159W, strain sac3, stronger effect = lower value) was 0.929 (inactive), the normalized growth (locus YDR162C, strain NBP2, stronger effect = lower value) was 0.981 (inactive) and the normalized growth (locus YDR195W, strain ref2) was 1.17 [resistant] (active). The normalized growth (locus YDR297W, strain sur2, stronger effect = lower value) was 0.709 (active), the normalized growth (locus YDR318W, strain mcm21, stronger effect = lower value) was 0.963 (inactive) and the normalized growth (locus YDR334W, strain swr1, stronger effect = lower value) was 0.347 (active). The normalized growth (locus YDR335W, strain msn5, stronger effect = lower value) was 0.608 (active), the normalized growth (locus YDR388W, stronger effect = lower value) was 0.994 (inactive) and the normalized growth (locus YDR392W, strain spt3, stronger effect = lower value) was 0.135 (active). The normalized growth (locus YDR502C, strain sam2, stronger effect = lower value) was 1.01 (inactive), the normalized growth (locus YEL003W, strain gim4, stronger effect = lower value) was 0.595 (active) and the normalized growth (locus YEL037C, strain rad23, stronger effect = lower value) was 0.465 (active). The normalized growth (locus YEL061C, strain CIN8 (second series), stronger effect = lower value) was 0.592 (active), the normalized growth (locus YEL061C, strain CIN8, stronger effect = lower value) was 0.984 (inactive) and the normalized growth (locus YER015W, strain faa2, stronger effect = lower value) was 0.455 (active). For the same compound, the normalized growth (locus YER016W, strain bim1, stronger effect = lower value) was 0.81 (active), the normalized growth (locus YER110C, stronger effect = lower value) was 0.987 (inactive) and the normalized growth (locus YER111C, strain swi4, stronger effect = lower value) was 0.71 (active). The normalized growth (locus YER155C, strain BEM2 (second series), stronger effect = lower value) was 0.602 (active), the normalized growth (locus YER155C, strain BEM2, stronger effect = lower value) was 0.999 (inactive) and the normalized growth (locus YER167W, strain BCK2, stronger effect = lower value) was 0.99 (inactive). For the same compound, the normalized growth (locus YFR010W, strain ubp6, stronger effect = lower value) was 0.291 (active), the normalized growth (locus YGL078C, strain dbp3, stronger effect = lower value) was 0.991 (inactive) and the normalized growth (locus YGL086W, strain mad1, stronger effect = lower value) was 1.04 (inactive). The normalized growth (locus YGL167C, strain pmr1, stronger effect = lower value) was 0.834 (active), the normalized growth (locus YGL173C, strain kem1, stronger effect = lower value) was 0.271 (active) and the normalized growth (locus YGL227W, strain vid30, stronger effect = lower value) was 0.771 (active). For the same compound, the normalized growth (locus YGL240W, strain doc1, stronger effect = lower value) was 0.643 (active), the normalized growth (locus YGL248W, strain PDE1, stronger effect = lower value) was 0.986 (inactive) and the normalized growth (locus YGL253W, strain hxk2, stronger effect = lower value) was 0.356 (active). For the same compound, the normalized growth (locus YGR078C, strain PAC10, stronger effect = lower value) was 0.991 (inactive), the normalized growth (locus YGR135W, strain pre9, stronger effect = lower value) was 0.977 (inactive) and the normalized growth (locus YGR229C, strain SMI1, stronger effect = lower value) was 0.998 (inactive). The normalized growth (locus YGR252W, strain gcn5, stronger effect = lower value) was 0.947 (inactive), the normalized growth (locus YHR013C, strain ard1, stronger effect = lower value) was 0.219 (active) and the normalized growth (locus YHR027C, strain rpn1, stronger effect = lower value) was 0.268 (active). For the same compound, the normalized growth (locus YHR030C, strain SLT2, stronger effect = lower value) was 0.991 (inactive) and 0.591 (active), the normalized growth (locus YHR079C, strain IRE1 (second series), stronger effect = lower value) was 0.993 (inactive) and the normalized growth (locus YHR079C, strain IRE1, stronger effect = lower value) was 0.812 (active). The normalized growth (locus YHR094C, strain hxt1, stronger effect = lower value) was 0.975 (inactive), the normalized growth (locus YHR129C, strain ARP1, stronger effect = lower value) was 0.982 (inactive) and the normalized growth (locus YHR142W, strain chs7, stronger effect = lower value) was 0.294 (active). The normalized growth (locus YHR200W, strain rpn10, stronger effect = lower value) was 0.992 (inactive), the normalized growth (locus YIL066C, strain RNR3, stronger effect = lower value) was 0.978 (inactive) and the normalized growth (locus YIL073C, strain SPO22, stronger effect = lower value) was 0.996 (inactive). For the same compound, the normalized growth (locus YIL125W, strain kgd1, stronger effect = lower value) was 0.999 (inactive), the normalized growth (locus YIR030C, strain dcg1, stronger effect = lower value) was 0.998 (inactive) and the normalized growth (locus YJL092W, strain hpr5, stronger effect = lower value) was 0.545 (active). The normalized growth (locus YJL095W, strain BCK1 (second series), stronger effect = lower value) was 0.453 (active), the normalized growth (locus YJL095W, strain BCK1, stronger effect = lower value) was 0.983 (inactive) and 0.617 (active) and the normalized growth (locus YJL115W, strain asf1, stronger effect = lower value) was 0.616 (active). The normalized growth (locus YJL129C, strain trk1, stronger effect = lower value) was 0.77 (active), the normalized growth (locus YJL134W, strain LCB3, stronger effect = lower value) was 0.986 (inactive) and the normalized growth (locus YJL154C, strain vps35, stronger effect = lower value) was 0.752 (active). For the same compound, the normalized growth (locus YJL164C, strain tpk1, stronger effect = lower value) was 0.333 (active), the normalized growth (locus YJL166W, strain qcr8, stronger effect = lower value) was 0.355 (active) and the normalized growth (locus YJL168C, strain set2, stronger effect = lower value) was 0.994 (inactive). The normalized growth (locus YJL187C, strain SWE1 (second series), stronger effect = lower value) was 1.01 (inactive).
